Experimental findings from PubChem BioAssay AID1558 (National Center for Advancing Translational Sciences (NCATS), 2009) are described below.

Inconclusive results are not listed. A number with no mark means an inactive call. Activity calls are given as the source filed them. The call rests on the fitted dose curve; in most records, active means well fitted inhibition curve with a large enough effect; inconclusive means small, poorly fitted or top-dose-only effect; inactive means flat fitted curve, though single readings scatter.

Sequence of Microtubule-associated protein tau (Homo sapiens) (P10636 561-689 P618L limits assumed): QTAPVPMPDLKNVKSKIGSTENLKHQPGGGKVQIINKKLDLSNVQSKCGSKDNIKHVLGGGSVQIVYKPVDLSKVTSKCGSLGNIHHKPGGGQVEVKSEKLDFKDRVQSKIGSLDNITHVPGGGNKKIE

The target in this test is Microtubule-associated protein tau (Homo sapiens) (UniProt P10636). Description: Confirmation Concentration-Response Assay for Inhibitors of Tau Fibril Formation, Thioflavin T Binding. Particulars: recombinant tau K18 P301L heparin fibrillization, ThT fluorescence; series mostly up to 100 µM; activity change, negative = inhibition: at the top concentration. The essentials:
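Heparin (20 uM final) induced fibrillization of human tau K18 P301L (15 uM unlabeled plus 0.24 uM Alexa 594-labeled, final) in 100 mM sodium acetate pH 7 with compound, 6 hr at 37 C. ThT (30 uM final) added, read after 1 hr (ex 450, em 510 nm).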
`CC(=O)Nc1sc(C)c2cnn(-c3ccccc3)c(=O)c12`: the “activity change, negative = inhibition” value is -10.9% [at 57.1 µM].
Still for that read-out and setting: the result for `CCOC(=O)c1c(N)sc2c1CN(C)CC2` reads -12.4% [at 57.1 µM]; that for `O=C(Nc1cccc(-c2nc3ccccc3o2)c1)c1cc([N+](=O)[O-])ccc1N1CCOCC1`, -10%.
The same measure, in the same setting: next, `COC(=O)C1CCc2sc(N)c(C(=O)OCc3ccccc3)c21` (configuration not stated): -25.7% [at 57.1 µM].
For `CCN(c1ccccc1)S(=O)(=O)c1nnc(NC(=O)C(C)(C)C)s1`, the “activity change, negative = inhibition” value is -3.75%.
The same measure, in the same setting: the result for `CCOC(=O)c1c(N)sc2c1CCOC2` reads -10.4% [at 57.1 µM].
As for `COc1ccc(-n2nc(C(=O)O)c3csc(N)c3c2=O)cc1`, the Potency was 1 µM (active).
As to `O=C(Cc1ccccc1)Nc1sc2c(c1C(=O)Nc1cccc(Cl)c1)CCCC2`, the “activity change, negative = inhibition” value was -11.2% [at 57.1 µM].
On the same count and under the same terms, next, `COc1c(Cl)cccc1NC(=O)c1c(NC(=O)Cc2ccccc2)sc2c1CCCC2`: -15.4% [at 57.1 µM].
On the same count and under the same terms, next, `O=S(=O)(c1ccc(NC(=S)N/N=C/c2ccc(N3CCOCC3)cc2)cc1)N1CCOCC1`: -9.1%.
For the compound `CCn1c(CSc2nccn2C)nc2cc(C(=O)O)ccc21`, the Potency was 39.8 µM (active).
On to `CCn1nccc1C(=O)Nc1cc(Cl)cc(Cl)c1`, for which the “activity change, negative = inhibition” value was -4.3%.
As for `CCOC(=O)c1ccc(S(=O)(=O)Nc2nc3cc(S(=O)(=O)NC4=NCCCCC4)ccc3s2)cc1`, the Potency is 10 µM (active).
On to `CN(C(=S)Nc1cccnc1)c1ccc(O)cc1`, for which the Potency is 10 µM (active).
For the compound `COC(=O)c1c(NC(=O)C(C)(C)C)sc2c1C(C(=O)OC)CC2` (configuration not stated), the “activity change, negative = inhibition” value was -17.1%.
Take `CN(c1ccccc1)S(=O)(=O)c1nnc(NC(=O)C2CCCCC2)s1`: the Potency is 22.4 µM (active).
`O=C(Nc1ccccc1)Nc1ccccc1`: the “activity change, negative = inhibition” value was 10.8%.
`CC(=O)Nc1nc(C)c(-c2csc(Nc3cccc([N+](=O)[O-])c3)n2)s1`: the Potency is 3.55 µM (active).
For `O=C(Nc1sc2c(c1C(=O)Nc1cccc(Cl)c1)CCCC2)c1cccs1`, the Potency was 3.55 µM (active).
Same read-out and setting: next, `O=S(=O)(c1ccc2nc(-c3ccco3)c(-c3ccco3)nc2c1)N1CCOCC1`: 4.47 µM (active); `Cc1cccc(NC(=O)c2c(NC(=O)c3ccccc3)sc3c2CCCC3)c1`: 7.94 µM (active).
As to `COc1cc(/C=N/N=C2/NC(=O)C(CC(=O)O)S2)ccc1OCc1ccc(Cl)cc1` (configuration not stated), the “activity change, negative = inhibition” value was -9.55%.
On the same count and under the same terms, the result for `O=C(Nc1nc2ccc(S(=O)(=O)N3CCCC3)cc2s1)c1ccc(F)cc1` reads 12.3%.
Same read-out and setting: next, `NCCc1ccc(O)c(O)c1`: -25.5%; `Cn1sc(NC(=O)c2ccccc2)nc1=O`: -0.876% [at 57.1 µM]; `COc1cccc(/C=C2/SC(=S)N(CC(=O)Nc3nccs3)C2=O)c1`: -10.2% [at 57.1 µM].
On to `CCN(CC)C(=O)c1nn(-c2ccc(OC)cc2)c(=O)c2c(N)scc12`, for which the Potency was 10 µM (active).
